Assay [1] can be described thus: ATG_TCF_b_cat_CIS: Attagene CIS-FACTORIAL HepG2 Assay for human T-Cell-Factor with beta-catenin (TCF/b-cat) (AID 2282965; active = hit-call score of the fitted dose curve at least 0.9, where 1 is the maximum; inactive = score below 0.9). The note with it: HepG2 TCF/beta-catenin cis-reporter transcription, actives raise or lower the signal. In short, it runs like this:
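In this cis-format system, transfected HepG2 cells report endogenous transcription factor activity. Readout after 24 h exposure is reporter transcript abundance from RT-PCR and capillary electrophoresis, analysed for gain or loss of signal versus DMSO.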

A short description of assay [2]: ATG_TAL_CIS: Attagene CIS-FACTORIAL HepG2 Assay for human TAL Basal Promoter (AID 2282966; active = hit-call score of the fitted dose curve at least 0.9, where 1 is the maximum; inactive = score below 0.9;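 also: background control endpoint measuring basal TAL promoter reporter mRNA not a specific factor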). The note with it: HepG2 Attagene cis-factorial TAL promoter reporter; actives raise or lower the signal. In short, it runs like this: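 After 24 hours of chemical exposure, transfected HepG2 cells yielded RNA that was converted to 6-FAM-labelled, HpaI-digested reporter fragments for capillary electrophoresis. Values derive from bidirectional fitting against DMSO controls.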

A short description of assay [3]: ATG_TGFb_CIS: Attagene CIS-FACTORIAL HepG2 Assay for human Transforming Growth Factor (TGF) (AID 2282967; active = hit-call score of the fitted dose curve at least 0.9, where 1 is the maximum; inactive = score below 0.9). The note with it: HepG2 Attagene CIS TGFb reporter, mRNA transcription; actives raise or lower the signal. In short, it runs like this:
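Transient MRTU transfection of HepG2 (FuGene 6). Dose 24 h. TriZol RNA, oligo(dT) RT, PCR, 6-FAM primer extension, HpaI cut, CE. Bidirectional fit, DMSO = baseline.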

The nature of assay [4]: ATG_VDRE_CIS: Attagene CIS-FACTORIAL HepG2 Assay for human Vitamin D Receptor Element (VDRE) (AID 2282968; active = hit-call score of the fitted dose curve at least 0.9, where 1 is the maximum; inactive = score below 0.9). The note with it: HepG2 VDRE cis-reporter transcription, actives raise or lower the signal. In short, it runs like this:
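Transfected HepG2 reporter cells, chemical treatment 24 h. RNA isolated, cDNA amplified with reporter-specific primers, products analysed by capillary electrophoresis. Endpoint fitted in both directions versus DMSO.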

Assay [5] has as its target Nuclear receptor subfamily 1 group I member 3 (Homo sapiens) (UniProt Q14994). Briefly: ATG_CAR_TRANS: Attagene TRANS-FACTORIAL HepG2 Assay for human Constitutive Androstane Receptor (CAR) (AID 2282969).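 Also: activators raise reporter mRNA above DMSO so AC50 marks induction.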 The note with it: HepG2 Attagene TRANS-FACTORIAL CAR reporter. In short, it runs like this:
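Steps: transient transfection of HepG2 with multiple GAL4-UAS reporter units; 24 h compound incubation; RNA isolation, RT-PCR, 6-FAM primer extension, HpaI digest; capillary electrophoresis. Gain-of-signal relative to DMSO negative control.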

The target of assay [6] is Estrogen receptor (Homo sapiens) (UniProt P03372). Briefly: ATG_ERa_TRANS: Attagene TRANS-FACTORIAL HepG2 Assay for human Estrogen Receptor alpha (ERa) (AID 2282970). The note with it: HepG2 Attagene TRANS ERa GAL4 reporter, mRNA. In short, it runs like this:
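Liver-derived HepG2 cells expressing chimeric nuclear receptor-Gal4 proteins from transient transfection were exposed for 24 hours. Gain of reporter mRNA signal versus DMSO, read by capillary electrophoresis of FAM-labelled PCR products, was recorded.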

In assay [7] the target is X-box-binding protein 1 (Homo sapiens) (UniProt P17861). The assay can be described thus: ATG_Xbp1_CIS: Attagene CIS-FACTORIAL HepG2 Assay for human X-box Binding Protein 1 (XBP1) (AID 2282972; active = hit-call score of the fitted dose curve at least 0.9, where 1 is the maximum; inactive = score below 0.9). The conditions noted are these: HepG2 XBP1 cis-element reporter, Attagene multiplex; actives raise or lower the signal. In short, it runs like this: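 Multiplexed cis-reporter readout in transfected HepG2 liver cells. Exposure lasted 24 hours. Activity in either direction was fitted against DMSO as negative control and baseline.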

The nature of assay [8]: ATG_M_19_TRANS: Attagene TRANS-FACTORIAL HepG2 Assay for M19 Transcription Factor (Internal Marker) (AID 2282974). The conditions noted are these: HepG2 Attagene TRANS-FACTORIAL M19 internal marker reporter. In short, it runs like this: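 Background-control readout: after 24 h chemical exposure of transfected HepG2 carrying GAL4-driven reporter units, RNA was reverse-transcribed, amplified, fluorescently labeled and sized by capillary electrophoresis; gain-of-signal fit against DMSO.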

The target of assay [9] is Glucocorticoid receptor (Homo sapiens) (UniProt P04150). Briefly: ATG_GR_TRANS: Attagene TRANS-FACTORIAL HepG2 Assay for human Glucocorticoid Receptor (GR) (AID 2282978).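 Also: activators score as hits since higher reporter transcript over DMSO is fitted.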 The conditions noted are these: HepG2 Attagene TRANS GR reporter, mRNA transcription. In short, it runs like this: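 Readout is reporter transcript from a chimeric GR-Gal4 acting on GAL4-UAS in transfected human HepG2 liver cells after 24 h exposure, quantified by RT-PCR and capillary electrophoresis. Activation fitted upward against DMSO.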

The target in assay [10] is Oxysterols receptor LXR-alpha (Homo sapiens) (UniProt Q13133). The assay can be described thus: ATG_LXRa_TRANS: Attagene TRANS-FACTORIAL HepG2 Assay for human Liver X Receptor alpha (LXRa) (AID 2282980). The conditions noted are these: HepG2 Attagene TRANS reporter, LXRa transactivation. In short, it runs like this: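 Transfect HepG2 with GAL4-UAS multiplex reporter constructs (TRANS format, chimeric receptor-GAL4); treat 24 h; extract RNA, reverse-transcribe, PCR-amplify, FAM-label, HpaI-digest; resolve fragments by capillary electrophoresis. Upward response vs DMSO.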

For assay [11], the target named is Oxysterols receptor LXR-beta (Homo sapiens) (UniProt P55055). The assay can be described thus: ATG_LXRb_TRANS: Attagene TRANS-FACTORIAL HepG2 Assay for human Liver X Receptor beta (LXRb) (AID 2282981). The note with it: HepG2 Attagene TRANS GAL4-LXRb reporter, mRNA. In short, it runs like this:
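Liver-derived HepG2 cells transfected with Gal4-responsive reporters were dosed for 24 h. Activation was scored as rise in reporter mRNA, by RT-PCR and capillary electrophoresis, above DMSO baseline.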

Assay [12] deals with Hepatocyte nuclear factor 4-alpha (Homo sapiens) (UniProt P41235). The assay can be described thus: ATG_HNF4a_TRANS: Attagene TRANS-FACTORIAL HepG2 Assay for human Hepatocyte Nuclear Factor 4 alpha (HNF4a) (AID 2282982). The conditions noted are these: HepG2 HNF4a transactivation reporter, mRNA readout. In short, it runs like this: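 Using HepG2 liver cells transfected with GAL4-UAS reporter units, chemical-induced mRNA increases were assessed after 24 hours. Fluorescent RT-PCR fragments were separated by capillary electrophoresis and compared with DMSO negative controls.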

Assay [13] can be described thus: ATG_M_32_TRANS: Attagene TRANS-FACTORIAL HepG2 Assay for M32 Transcription Factor (Internal Marker) (AID 2282984).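 Also: transcript level of a background control reporter unit measured by RT-PCR and capillary electrophoresis.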 The conditions noted are these: HepG2 Attagene TRANS M32 internal marker reporter. In short, it runs like this: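 Fluorescence-detected mRNA induction, HepG2 liver cells, 24 h after dosing. Multiple GAL4-UAS reporter units introduced by transient transfection; background-control endpoint analysed for gain of signal against DMSO.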

Assay [14] concerns the target Nuclear receptor subfamily 4 group A member 2 (Homo sapiens) (UniProt P43354). Briefly: ATG_NURR1_TRANS: Attagene TRANS-FACTORIAL HepG2 Assay for human Nuclear Receptor Related Protein 1 (NURR1) (AID 2282985). The conditions noted are these: HepG2 Attagene TRANS reporter, mRNA readout. In short, it runs like this: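 Chimeric NR-Gal4 proteins were expressed in human HepG2 cells bearing GAL4-UAS reporter units, and induced reporter mRNA was quantified 24 h post-dosing by RT-PCR and capillary electrophoresis.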

Assay [15] concerns the target Transcriptional activator Myb (Homo sapiens) (UniProt P10242). Briefly: ATG_Myb_CIS: Attagene CIS-FACTORIAL HepG2 Assay for human Myeloblastosis (Myb) Proto-Oncogene Transcription Factor (AID 2282986; active = hit-call score of the fitted dose curve at least 0.9, where 1 is the maximum; inactive = score below 0.9). The conditions noted are these: HepG2 Attagene CIS-FACTORIAL Myb reporter transcription; actives raise or lower the signal. In short, it runs like this:
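Reporter mRNA is quantified by RT-PCR and capillary electrophoresis 24 h after dosing HepG2 cells transfected with cis-regulated reporter units, which track endogenous transcription factor activity. Gain and loss of signal are fitted versus DMSO baseline.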

Assay [16] has as its target Bile acid receptor (Homo sapiens) (UniProt Q96RI1). Briefly: ATG_FXR_TRANS: Attagene TRANS-FACTORIAL HepG2 Assay for Farnesoid X Receptor (FXR) (AID 2282979).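 Also: hits raise reporter mRNA above DMSO so AC50 marks FXR activation.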 The note with it: HepG2 Attagene TRANS FXR-GAL4 reporter transcription. In short, it runs like this:
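Transient transfection of HepG2 with multiplexed GAL4-UAS reporter units; exogenous FXR-GAL4 chimera. Dose 24 h → TriZol RNA → oligo(dT) RT → PCR, 6-FAM primer extension, HpaI cut → CE. Gain vs DMSO.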

A short description of assay [17]: ATG_M_06_TRANS: Attagene TRANS-FACTORIAL HepG2 Assay for M06 Transcription Factor (Internal Marker) (AID 2282983).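 Also: reporter transcript level by RT-PCR then capillary electrophoresis fluorescence.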 The note with it: HepG2 Attagene TRANS M06 internal marker reporter. In short, it runs like this:
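Background control endpoint: reporter mRNA from transiently transfected HepG2 after 24 h dosing, detected by RT-PCR with capillary electrophoresis fluorescence. Analysed for gain versus DMSO.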

The target of assay [18] is Steroid hormone receptor ERR1 (Homo sapiens) (UniProt P11474). Briefly: ATG_ERRa_TRANS: Attagene TRANS-FACTORIAL HepG2 Assay for human Estrogen-Related Receptor alpha (ERRa) (AID 2282971). The note with it: HepG2 Attagene TRANS reporter, ERRa transactivation. In short, it runs like this: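 Reporter transcript induction was quantified by RT-PCR and capillary electrophoresis of FAM-labelled, HpaI-cut products after 24 h treatment of HepG2 cells carrying transiently transfected GAL4-UAS reporter units and an exogenous ERRa-Gal4 fusion; activity scored as increase over DMSO.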

The nature of assay [19]: ATG_GAL4_TRANS: Attagene TRANS-FACTORIAL HepG2 Assay for GAL4 (Internal Marker) (AID 2282976). The conditions noted are these: HepG2 Attagene TRANS GAL4 internal marker reporter. In short, it runs like this:
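First, HepG2 cells were transfected with reporter units under GAL4-UAS control. Next, they were treated with chemical for 24 h. Finally, RNA was reverse-transcribed, PCR-amplified, FAM-labelled and resolved by capillary electrophoresis, with induction scored against DMSO.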

Assay [20] concerns the target Estrogen-related receptor gamma (Homo sapiens) (UniProt P62508). Briefly: ATG_ERRg_TRANS: Attagene TRANS-FACTORIAL HepG2 Assay for human Estrogen-Related Receptor gamma (ERRg) (AID 2282977).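 Also: hits increase reporter signal over DMSO so potencies reflect activators.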 The conditions noted are these: HepG2 Attagene TRANS reporter, ERRg transactivation. In short, it runs like this: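 Readout: fluorescent reporter-mRNA fragments resolved by capillary electrophoresis after RT-PCR and HpaI cut. Cells: transiently transfected HepG2 carrying GAL4-UAS reporters driven by exogenous NR-Gal4 chimeras, dosed 24 h. Activity fitted upward relative to DMSO baseline.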

Records with an inconclusive call do not appear. Calls of active or inactive are those of the source. The calls were made as follows, unless noted: active = hit-call score of the fitted dose curve at least 0.9, where 1 is the maximum; inconclusive = response in the unintended direction; inactive = score below 0.9.

Estrogen receptor (Homo sapiens), sequence (P03372 whole entry, looked up, the tested form may be a part): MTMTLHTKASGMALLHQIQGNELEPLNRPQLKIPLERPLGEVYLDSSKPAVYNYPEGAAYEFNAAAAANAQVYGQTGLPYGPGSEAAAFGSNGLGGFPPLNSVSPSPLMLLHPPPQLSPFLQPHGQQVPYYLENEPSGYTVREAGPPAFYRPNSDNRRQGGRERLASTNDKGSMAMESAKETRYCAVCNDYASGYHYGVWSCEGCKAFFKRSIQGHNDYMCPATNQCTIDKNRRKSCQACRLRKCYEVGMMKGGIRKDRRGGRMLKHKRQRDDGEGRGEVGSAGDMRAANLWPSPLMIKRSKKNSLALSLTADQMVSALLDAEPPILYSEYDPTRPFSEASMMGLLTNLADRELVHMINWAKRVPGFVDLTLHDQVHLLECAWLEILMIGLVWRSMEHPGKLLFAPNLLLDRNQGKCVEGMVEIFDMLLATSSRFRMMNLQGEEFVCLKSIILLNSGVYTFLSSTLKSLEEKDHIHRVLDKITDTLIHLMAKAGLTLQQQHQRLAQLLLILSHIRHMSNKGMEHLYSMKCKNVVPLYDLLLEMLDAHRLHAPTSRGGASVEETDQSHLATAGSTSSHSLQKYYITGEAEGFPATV
Transcriptional activator Myb (Homo sapiens), sequence (P10242 whole entry, looked up): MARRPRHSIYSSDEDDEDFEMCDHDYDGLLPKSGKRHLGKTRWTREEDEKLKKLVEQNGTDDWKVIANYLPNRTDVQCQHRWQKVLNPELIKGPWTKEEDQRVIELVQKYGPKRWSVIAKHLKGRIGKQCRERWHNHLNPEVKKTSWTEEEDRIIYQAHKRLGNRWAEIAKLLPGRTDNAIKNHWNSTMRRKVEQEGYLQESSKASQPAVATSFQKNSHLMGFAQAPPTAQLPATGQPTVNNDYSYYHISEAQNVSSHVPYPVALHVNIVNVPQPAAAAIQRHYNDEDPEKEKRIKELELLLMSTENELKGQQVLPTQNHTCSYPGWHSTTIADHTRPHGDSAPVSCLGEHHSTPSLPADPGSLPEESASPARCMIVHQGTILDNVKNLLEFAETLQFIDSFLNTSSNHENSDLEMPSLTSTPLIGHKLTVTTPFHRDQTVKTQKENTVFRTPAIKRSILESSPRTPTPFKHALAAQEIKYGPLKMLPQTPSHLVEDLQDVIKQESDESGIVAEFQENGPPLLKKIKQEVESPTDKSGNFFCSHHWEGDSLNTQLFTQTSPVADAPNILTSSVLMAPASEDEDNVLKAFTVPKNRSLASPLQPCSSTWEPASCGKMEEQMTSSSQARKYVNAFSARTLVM
Nuclear receptor subfamily 1 group I member 3 (Homo sapiens), sequence (Q14994 whole entry, looked up, the tested form may be a part): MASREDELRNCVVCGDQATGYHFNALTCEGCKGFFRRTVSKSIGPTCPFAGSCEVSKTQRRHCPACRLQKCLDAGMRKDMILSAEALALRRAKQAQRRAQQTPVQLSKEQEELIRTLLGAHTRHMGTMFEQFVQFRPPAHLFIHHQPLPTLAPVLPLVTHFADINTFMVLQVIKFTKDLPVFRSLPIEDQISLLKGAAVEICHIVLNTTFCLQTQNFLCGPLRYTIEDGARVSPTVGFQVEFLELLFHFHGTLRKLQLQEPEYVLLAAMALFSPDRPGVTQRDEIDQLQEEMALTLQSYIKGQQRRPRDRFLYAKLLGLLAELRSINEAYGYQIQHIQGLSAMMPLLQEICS
Oxysterols receptor LXR-alpha (Homo sapiens), sequence (Q13133 whole entry, looked up, the tested form may be a part): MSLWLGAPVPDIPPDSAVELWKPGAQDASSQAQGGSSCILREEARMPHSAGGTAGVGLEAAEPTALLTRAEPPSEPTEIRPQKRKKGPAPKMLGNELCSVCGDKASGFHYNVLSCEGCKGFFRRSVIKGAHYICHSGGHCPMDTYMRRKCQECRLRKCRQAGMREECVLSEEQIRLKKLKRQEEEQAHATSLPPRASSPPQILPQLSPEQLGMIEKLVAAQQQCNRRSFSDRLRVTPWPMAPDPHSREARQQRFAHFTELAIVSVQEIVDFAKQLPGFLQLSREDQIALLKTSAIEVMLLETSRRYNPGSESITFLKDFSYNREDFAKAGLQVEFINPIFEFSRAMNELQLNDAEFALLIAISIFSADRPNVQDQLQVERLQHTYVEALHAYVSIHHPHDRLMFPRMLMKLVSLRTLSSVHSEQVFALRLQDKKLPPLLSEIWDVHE
X-box-binding protein 1 (Homo sapiens), sequence (P17861 whole entry, looked up): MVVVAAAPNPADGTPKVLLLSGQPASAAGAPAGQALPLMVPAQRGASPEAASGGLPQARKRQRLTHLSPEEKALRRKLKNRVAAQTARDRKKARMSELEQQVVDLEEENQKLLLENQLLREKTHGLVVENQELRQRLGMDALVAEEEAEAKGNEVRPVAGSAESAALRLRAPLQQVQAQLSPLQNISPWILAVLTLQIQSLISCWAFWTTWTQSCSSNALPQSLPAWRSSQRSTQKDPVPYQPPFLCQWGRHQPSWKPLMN
Nuclear receptor subfamily 4 group A member 2 (Homo sapiens), sequence (P43354 whole entry, looked up, the tested form may be a part): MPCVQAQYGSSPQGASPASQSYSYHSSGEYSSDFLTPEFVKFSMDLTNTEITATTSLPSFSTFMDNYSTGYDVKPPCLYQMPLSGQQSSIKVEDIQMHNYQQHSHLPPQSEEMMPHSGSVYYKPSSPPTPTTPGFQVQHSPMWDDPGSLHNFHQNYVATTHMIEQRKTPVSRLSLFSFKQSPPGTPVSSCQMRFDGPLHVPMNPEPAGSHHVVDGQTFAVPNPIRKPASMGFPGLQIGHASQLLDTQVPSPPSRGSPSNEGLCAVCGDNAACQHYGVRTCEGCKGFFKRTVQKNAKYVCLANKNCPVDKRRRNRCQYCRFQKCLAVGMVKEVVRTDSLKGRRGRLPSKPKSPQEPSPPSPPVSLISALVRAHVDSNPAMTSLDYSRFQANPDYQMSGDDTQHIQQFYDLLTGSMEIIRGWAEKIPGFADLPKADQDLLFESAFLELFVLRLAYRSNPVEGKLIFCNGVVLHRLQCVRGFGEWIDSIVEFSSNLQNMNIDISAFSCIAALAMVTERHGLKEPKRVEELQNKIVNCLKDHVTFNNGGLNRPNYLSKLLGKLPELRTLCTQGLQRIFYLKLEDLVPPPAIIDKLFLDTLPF
Hepatocyte nuclear factor 4-alpha (Homo sapiens), sequence (P41235 whole entry, looked up, the tested form may be a part): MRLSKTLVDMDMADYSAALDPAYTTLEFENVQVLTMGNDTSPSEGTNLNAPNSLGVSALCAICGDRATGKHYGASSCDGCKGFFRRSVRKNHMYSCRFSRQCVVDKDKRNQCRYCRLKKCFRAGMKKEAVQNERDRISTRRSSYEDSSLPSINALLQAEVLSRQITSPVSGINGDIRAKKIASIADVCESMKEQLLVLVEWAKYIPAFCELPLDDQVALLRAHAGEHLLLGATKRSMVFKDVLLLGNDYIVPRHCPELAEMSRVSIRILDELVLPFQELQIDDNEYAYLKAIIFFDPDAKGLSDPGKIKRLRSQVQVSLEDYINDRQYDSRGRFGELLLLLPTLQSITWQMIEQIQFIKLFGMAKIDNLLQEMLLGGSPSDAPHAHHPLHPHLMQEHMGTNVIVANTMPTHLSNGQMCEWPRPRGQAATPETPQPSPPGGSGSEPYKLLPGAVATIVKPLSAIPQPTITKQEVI
Oxysterols receptor LXR-beta (Homo sapiens), sequence (P55055 whole entry, looked up, the tested form may be a part): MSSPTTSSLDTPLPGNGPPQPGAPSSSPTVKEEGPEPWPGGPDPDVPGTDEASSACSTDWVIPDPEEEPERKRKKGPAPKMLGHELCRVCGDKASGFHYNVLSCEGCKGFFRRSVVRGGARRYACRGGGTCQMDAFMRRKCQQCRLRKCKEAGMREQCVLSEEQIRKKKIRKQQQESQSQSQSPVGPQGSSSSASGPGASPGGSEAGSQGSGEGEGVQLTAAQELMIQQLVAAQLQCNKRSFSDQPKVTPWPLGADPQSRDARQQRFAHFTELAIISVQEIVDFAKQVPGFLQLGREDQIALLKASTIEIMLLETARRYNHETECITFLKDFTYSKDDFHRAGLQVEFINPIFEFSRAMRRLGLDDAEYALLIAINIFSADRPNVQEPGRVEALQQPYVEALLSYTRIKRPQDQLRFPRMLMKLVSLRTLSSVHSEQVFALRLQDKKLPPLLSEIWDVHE
Glucocorticoid receptor (Homo sapiens), sequence (P04150 whole entry, looked up, the tested form may be a part): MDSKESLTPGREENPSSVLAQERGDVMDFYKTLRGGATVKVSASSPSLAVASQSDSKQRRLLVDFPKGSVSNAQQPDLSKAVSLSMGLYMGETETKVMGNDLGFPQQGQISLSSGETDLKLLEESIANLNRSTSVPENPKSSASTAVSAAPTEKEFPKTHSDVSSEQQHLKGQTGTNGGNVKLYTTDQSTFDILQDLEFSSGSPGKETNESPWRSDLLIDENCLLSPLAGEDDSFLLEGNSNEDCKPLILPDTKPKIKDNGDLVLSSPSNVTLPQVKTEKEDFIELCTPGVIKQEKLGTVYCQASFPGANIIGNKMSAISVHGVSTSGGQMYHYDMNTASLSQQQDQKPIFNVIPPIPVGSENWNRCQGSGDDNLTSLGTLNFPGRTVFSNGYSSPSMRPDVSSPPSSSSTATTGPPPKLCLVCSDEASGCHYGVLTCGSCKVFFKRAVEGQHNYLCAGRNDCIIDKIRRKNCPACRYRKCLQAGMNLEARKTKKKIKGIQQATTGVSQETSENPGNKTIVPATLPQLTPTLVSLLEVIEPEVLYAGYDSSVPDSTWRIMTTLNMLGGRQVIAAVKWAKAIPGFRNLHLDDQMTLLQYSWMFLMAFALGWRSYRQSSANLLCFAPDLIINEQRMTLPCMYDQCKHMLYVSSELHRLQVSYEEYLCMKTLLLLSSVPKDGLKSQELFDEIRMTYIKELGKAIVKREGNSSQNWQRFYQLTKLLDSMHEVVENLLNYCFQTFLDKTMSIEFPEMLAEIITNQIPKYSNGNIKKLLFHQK

With `CC/C=C\C#N`, the call in assay [1], in assay [2], in assay [3], in assay [4], in assay [5] and in assay [6] was inactive. For the same compound, the result in assay [7], in assay [8], in [9], in assay [10], in assay [11] and in assay [12] was inactive. Also, the call in [13], in [14] and in assay [15] was inactive.

Take `CC1=C(C=O)C(C)(C)CCC1`: the result in assay [1], in assay [2], in assay [3], in [4], in assay [5] and in assay [6] was inactive. The call in assay [7], in [16], in assay [10], in assay [11], in assay [17] and in [15] was inactive.

`CCCCCCCC(=O)N(C)C`: the call in assay [1], in [2], in [3], in [4], in [5] and in assay [6] was inactive. In addition, the compound was called inactive in assay [18], in [7], in assay [8], in assay [19], in assay [20] and in [10]. Besides, the compound was classed as inactive in assay [13], in [14] and in [15].

One may read the AC50 as the concentration giving half of the maximal activity seen. On to `CC(=O)OC(C)(C)C1CC=C(C)CC1` (stereo not given), for which the compound was classed as inactive in assay [1], in assay [2], in assay [3], in assay [4], in [5] and in assay [7]. Moreover, the result in assay [8], in assay [19], in [10], in [13] and in assay [15] was inactive. In assay [6], the AC50 is 61.7 µM (active).

As for `CC(C)N(c1ccccc1)C(C)C`, the result in assay [1], in assay [2], in assay [3], in [4], in [5] and in assay [6] was inactive. Moreover, the call in assay [7], in [9], in assay [12], in assay [14] and in assay [15] was inactive.

(Values after PubChem BioAssay (EPA / NIEHS).)
